In the library only some 5.7% were active in any assay of this set; here they are far more common.
PI4K2A block: qHTS for small molecular inhibitors of PI4K2A. 0.13% of 420,000 active. AID 1346378, 2018. purified PI4K2A, ADP-Glo luminescence, 1 h; active compounds read low. activity change, negative = inhibition, % at 76.9 µM. Phosphatidylinositol 4-kinase type 2-alpha (Homo sapiens), Q9BTU6; in the data active = activity change below about -50%; inconclusive = mostly about -30% to -49%;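 note: -100% = wells without enzyme as full effect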
Target sequence (Q9BTU6 whole entry, looked up): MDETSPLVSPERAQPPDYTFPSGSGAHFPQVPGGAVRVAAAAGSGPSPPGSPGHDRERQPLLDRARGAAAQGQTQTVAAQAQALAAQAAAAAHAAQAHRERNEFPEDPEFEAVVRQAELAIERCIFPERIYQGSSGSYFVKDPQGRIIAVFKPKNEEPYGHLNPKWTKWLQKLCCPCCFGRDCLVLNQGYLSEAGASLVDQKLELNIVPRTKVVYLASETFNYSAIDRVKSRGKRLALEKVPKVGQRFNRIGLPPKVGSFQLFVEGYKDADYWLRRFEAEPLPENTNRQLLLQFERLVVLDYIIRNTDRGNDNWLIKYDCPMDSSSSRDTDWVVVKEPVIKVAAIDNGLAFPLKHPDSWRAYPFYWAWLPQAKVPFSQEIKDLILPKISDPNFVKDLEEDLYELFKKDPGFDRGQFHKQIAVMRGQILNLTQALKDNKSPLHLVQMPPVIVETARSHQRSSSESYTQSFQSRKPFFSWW
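ADP-Glo luminescence measured ADP generated by PI4K2A enzyme (4 ug/mL before mixing) with 1.2 mM PI substrate (pre-mix) and 300 microM ATP (pre-mix). Tris pH7.5 buffer with MgCl2, Triton X-100; 1 h reaction at ambient temperature.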
A549 viability: Nrf2 qHTS screen for inhibitors: counterscreen for cytotoxicity. Potency, µM (top dose mostly 46 µM), without a hit: at the highest dose activity change, negative = cytotoxicity, actives largely listed as inhibitors. 0.16% of 390,000 active. A549 ARE-Fluc cells, CellTiter-Fluor viability, 18-24 h. AID 504648, 2011; note: potency is the fitted concentration of half-maximal effect
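Cytotoxicity counterscreen: CellTiter-Fluor fluorescence was measured in A549 ARE_Fluc cells after 18-24 h of compound exposure in a concentration series. The subsequent BugLite luminescent read reports ARE-luciferase activity.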
Nrf2 inh: Nrf2 qHTS screen for inhibitors; A549 ARE-Fluc reporter, luciferase luminescence, 18-24 h; Potency, µM (doses to about 46 µM), for inactives: at the highest dose activity change, negative = inhibition, actives largely listed as inhibitors; 2.1% of 360,000 active; note: potency is the fitted concentration of half-maximal effect; nearly all actives have a fitted effect of over 60% in size
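Reporter: ARE-Fluc in A549. Exposure: 18-24 h, 37 °C, 5% CO2, 5% FBS OPTI-MEM. Readouts: fluorescent cytotoxicity (CellTiter-Fluor), then luminescent Nrf2 signal after BugLite.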
KB-V1 cytotox: qHTS assay for MDR1-selective chemotherapeutics: Primary screen using the drug-selected MDR subline cells KB-V1 | Potency, µM (titrated, usually from 46.1 µM), hits mostly cytotoxic | 3.4% of 400,000 active | KB-V1 MDR cells viability, CellTiter-Glo, 72 h; note: potency is the fitted concentration of half-maximal effect; nearly all actives have a fitted effect of over 60% in size
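Cytotoxicity toward P-gp-expressing KB-V1 cells was determined as loss of CellTiter-Glo luminescence after 72 h at 37 degrees C. Compounds were tested in quantitative HTS format across a concentration range, with curves fitted to normalized data.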
Giardia killer: Small Molecules that selectively kill Giardia lamblia: qHTS; Giardia lamblia trophozoite viability; activity change, % at 7.66 µM, hits read low; 0.15% of 340,000 active; in the data active = activity change below about -80%; inconclusive = between about -30% and that limit;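 note: parasites exposed to compound for two days anaerobically before the ATP read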
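Media and compound were dispensed first, then trophozoites at 100 cells/well; plates sat 48 hrs at 37 deg C without oxygen before ATP luminescence reagent was added and read after 15-30 min at room temperature.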
KB-3-1 tox: qHTS assay for MDR1-selective chemotherapeutics: Primary screen using the parental adenocarcinoma cell KB-3-1 | Potency, µM (doses to about 46.1 µM), hits mostly cytotoxic | 1.4% of 400,000 active | KB-3-1 viability, CellTiter-Glo ATP luminescence, 72 h; note: potency is the fitted concentration of half-maximal effect; nearly all actives have a fitted effect of over 60% in size
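Multi-concentration cytotoxicity screen in KB-3-1 cells grown in DMEM lacking phenol red with 10% FBS. After 72 h at 37 °C with compound, ATP-dependent luminescence was recorded.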
* hit, by the source's call. Unless noted, calls come from the whole dose curve; as a rule, active = well fitted curve in the direction sought with a large enough effect; inconclusive = small, poorly fitted or top-dose-only effect, or another doubt; inactive = no such curve, though single readings can be large; an effect the other way counts as inactive or inconclusive. Unless noted, % is set by controls: 0 for no effect and ±100 for the full control effect.

What do the screens show for `Cc1cc(C)n(-c2ccc(Cl)c(C(=O)NCc3ccccc3)n2)n1`?
PI4K2A block: 1; A549 viability: -10%; Nrf2 inh: inconclusive; KB-V1 cytotox: 12µM*; Giardia killer: -5; KB-3-1 tox: inactive

Results for Oc1[nH]c2ccccc2c1N=Nc1nc2ccccc2s1 ?
PI4K2A block: 3; A549 viability: -1%; Nrf2 inh: inconclusive; KB-V1 cytotox: inactive; Giardia killer: -13; KB-3-1 tox: inactive

What do the screens show for `FC(F)(F)Oc1cccc(Cn2ccc3ccc(-c4ccc5ccn(Cc6ccccc6)c5c4)cc32)c1`?
PI4K2A block: -2

What do the screens show for `COc1ccc(CSCC(=O)N/N=C/c2ccc(OCC(=O)N3CCCCC3)cc2)cc1`?
PI4K2A block: -2; A549 viability: -4%; Nrf2 inh: inconclusive; KB-V1 cytotox: inactive; Giardia killer: -2; KB-3-1 tox: inactive

How did Cc1cc(C(=O)Nc2cccc(S(=O)(=O)N3CCCC3)c2)c2ccccc2n1 do in these assays?
PI4K2A block: 6; A549 viability: -7%; Nrf2 inh: inconclusive; KB-V1 cytotox: inactive; Giardia killer: 2; KB-3-1 tox: inactive

How did COc1cc(C(=O)N/N=C(\C)c2ccc3c(c2)OCO3)cc(OC)c1OC do in these assays?
PI4K2A block: 2; A549 viability: inconclusive; Nrf2 inh: inconclusive; KB-V1 cytotox: 5.2µM*; Giardia killer: 6; KB-3-1 tox: 4.6µM*

How did COc1ccc(S(=O)(=O)N(CCc2ccccc2)CC(=O)NCc2ccc(C)cc2)cc1 do in these assays?
PI4K2A block: -2; A549 viability: -17%; Nrf2 inh: inconclusive; KB-V1 cytotox: inactive; KB-3-1 tox: inconclusive

What do the screens show for `COc1ccc(CCC(=O)NO)cc1`?
KB-V1 cytotox: inconclusive; KB-3-1 tox: inactive

What do the screens show for `COc1ccc(F)cc1-c1cc(NC=O)c2ncc(-c3cccc(C(F)(F)F)c3)n2c1`?
PI4K2A block: 1; KB-V1 cytotox: inconclusive; KB-3-1 tox: 23µM*

Results for Cc1ccc(NC(=S)NNC(=O)c2c([N+](=O)[O-])c(C)nn2C)cc1 ?
PI4K2A block: 4; A549 viability: -2%; Nrf2 inh: 4%; KB-V1 cytotox: inactive; Giardia killer: 6; KB-3-1 tox: inactive

How did CC(C)NC(=O)C1CCN(c2cncnc2)CC1 do in these assays?
PI4K2A block: -1

What do the screens show for `CCNC(=O)NC(=O)C(C)OC(=O)c1oc2ccccc2c1CSC1CCCCC1` (configuration not stated)?
PI4K2A block: -2; A549 viability: 0%; Nrf2 inh: 9%; KB-V1 cytotox: 13µM*; Giardia killer: 10; KB-3-1 tox: inactive

How did FC(F)(F)c1ccc(C2[C@H]3CN(Cc4cccnc4)[C@H](c4ccccc4)C34CC2(c2cccnc2)C4)cc1 (some centres not stated) do in these assays?
PI4K2A block: 0; A549 viability: inconclusive; Nrf2 inh: 26µM*; KB-V1 cytotox: inconclusive; Giardia killer: 7; KB-3-1 tox: inconclusive

How did Oc1c(Br)cc(Br)cc1-c1nc2ccccc2s1 do in these assays?
PI4K2A block: -12; A549 viability: 0%; Nrf2 inh: 11%; KB-V1 cytotox: inactive; KB-3-1 tox: inactive

Results for COc1cccc(CNC(=O)COC(=O)c2ccc(S(C)(=O)=O)c([N+](=O)[O-])c2)c1 ?
A549 viability: 0%; Nrf2 inh: 17%; KB-V1 cytotox: inactive; Giardia killer: -14; KB-3-1 tox: inactive

What do the screens show for `CC(=O)N1CCN(c2ccc(NCc3ccc(-c4ccc(Br)cc4)o3)cc2)CC1`?
PI4K2A block: -13; A549 viability: -14%; Nrf2 inh: inconclusive; KB-V1 cytotox: inactive; Giardia killer: 7; KB-3-1 tox: 9.2µM*

How did Cc1ccc(S(=O)(=O)NCCC(=O)Nc2cccc(Cl)c2)cc1 do in these assays?
PI4K2A block: -1; A549 viability: -4%; Nrf2 inh: -3%; KB-V1 cytotox: 16µM*; Giardia killer: 1; KB-3-1 tox: inactive

What do the screens show for `O=C(c1ccc(Cl)c(Cl)c1)N1CCC(Oc2cccnc2)CC1`?
PI4K2A block: -2

Results for CNC(=O)c1cnn(-c2nc(N)c3ncn([C@@H]4O[C@H](CO)[C@@H](O)[C@H]4O)c3n2)c1 ?
PI4K2A block: 2

How did Cc1onc(-c2c(F)cccc2Cl)c1C(=O)NC1=NCCS1 do in these assays?
PI4K2A block: 7; A549 viability: 16%; Nrf2 inh: 0%; KB-V1 cytotox: inactive; Giardia killer: -7; KB-3-1 tox: inactive

How did CC(=O)c1cccc(NC(=O)c2ccc3c(=O)n4c(nc3c2)CCCCC4)c1 do in these assays?
PI4K2A block: 0; A549 viability: 1%; Nrf2 inh: 4%; KB-V1 cytotox: inconclusive; Giardia killer: -1; KB-3-1 tox: inactive

How did Cc1cc(C)n(-c2nc3c(c(=O)[nH]c(=O)n3C)n2CC(O)COc2ccc(Cl)cc2Cl)n1 (configuration not stated) do in these assays?
PI4K2A block: 1; A549 viability: inconclusive; Nrf2 inh: 8%; KB-V1 cytotox: inconclusive; Giardia killer: -4; KB-3-1 tox: 2.1µM*

How did CN(C(=O)c1ccc(NC(=O)Cc2cccc(NC(=O)C3CCCN(C(=O)C4CCCC4)C3)c2)cc1)C1CCCC1 (configuration not stated) do in these assays?
PI4K2A block: -3; A549 viability: -11%; Nrf2 inh: 18µM*; KB-V1 cytotox: inactive; Giardia killer: -11; KB-3-1 tox: inactive

What do the screens show for `CCN(CC)c1ccc(S(=O)(=O)N2CCOCC2)cc1NC(=O)CSc1ccccc1`?
PI4K2A block: -5; A549 viability: 0%; Nrf2 inh: -15%; KB-V1 cytotox: inconclusive; Giardia killer: 12; KB-3-1 tox: inactive

How did Cc1cc(NC(=O)CSc2nc(-c3cccs3)nc3ccccc23)no1 do in these assays?
PI4K2A block: -14; A549 viability: -18%; Nrf2 inh: -4%; KB-V1 cytotox: inconclusive; Giardia killer: -21; KB-3-1 tox: 5.8µM*

How did Cc1nn(-c2ccccc2)c(C)c1C(=O)OCC(=O)Nc1ccccc1 do in these assays?
PI4K2A block: -11; A549 viability: -5%; Nrf2 inh: -2%; KB-V1 cytotox: 10µM*; Giardia killer: -8; KB-3-1 tox: inactive

Results for Cc1nc2ccc(S(=O)(=O)NCC(=O)NCc3cccs3)cc2s1 ?
PI4K2A block: 4
